Test results reported in PubChem BioAssay (NCI).
The panel holds about 79,000 compounds, 15% with a hit somewhere; the sample as a whole holds those more often. Calls of active or inactive are those of the source. Rule as the data show it: active = growth inhibition above about 70%; inactive = the rest.

What was measured:
[1] = NCI Yeast Anticancer Drug Screen. Data for the rad52 strain (AID 147);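 also: 0% = growth of vehicle-treated control cultures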; conditions: S. cerevisiae rad52 mutant growth inhibition, active compounds read high
Method in brief: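 Here a repair-compromised yeast strain receives each compound; its growth is then quantified and normalised to vehicle-only controls.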

[2] = NCI Yeast Anticancer Drug Screen. Data for the rad50EPP+ strain (AID 151);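 also: 0% = growth of vehicle-treated control cultures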; conditions: S. cerevisiae rad50 mutant strain, active compounds read high
Method in brief: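 Read-out is yeast growth inhibition relative to vehicle; cells used were the rad50EPP+ strain.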

[3] = NCI Yeast Anticancer Drug Screen. Data for the rad50 strain (AID 155);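 also: 0% = growth of vehicle-only cultures of the same strain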; conditions: S. cerevisiae rad50 strain growth inhibition, active compounds read high
Method in brief: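 Vehicle-treated cultures provide the reference for the growth inhibition reported for compound-exposed, repair-deficient yeast.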

[4] = NCI Yeast Anticancer Drug Screen. Data for the mec2-1 strain (AID 157); conditions: S. cerevisiae mec2-1 strain, active compounds read high
Method in brief: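 Using mec2-1 yeast: add compound, measure growth, express inhibition versus vehicle-treated cultures.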

[5] = NCI Yeast Anticancer Drug Screen. Data for the rad14 strain (AID 159);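 also: 0% = growth of vehicle-treated control cultures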; conditions: S. cerevisiae rad14 strain growth inhibition, active compounds read high
Method in brief: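 Inhibition of growth is reported for a repair-deficient yeast mutant following compound treatment, calculated relative to cultures that received vehicle.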

[6] = NCI Yeast Anticancer Drug Screen. Data for the sgs1 mgt1 strain (AID 161);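 also: 0% = growth of cultures given vehicle only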; conditions: S. cerevisiae sgs1 mgt1 strain, active compounds read high
Method in brief: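 Percent growth inhibition was derived by comparing compound-exposed mutant yeast with vehicle-exposed cultures. The strain carries alterations in DNA damage repair.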

[7] = NCI Yeast Anticancer Drug Screen. Data for the CLN2oe strain (AID 163);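 also: 0% = growth of vehicle-only control cultures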; conditions: S. cerevisiae CLN2oe strain, active compounds read high
Method in brief: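 Whole-cell yeast growth assay. A strain engineered for altered cell-cycle control received compound, and inhibition relative to vehicle-treated cultures was recorded.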

[8] = NCI Yeast Anticancer Drug Screen. Data for the cln2 rad14 strain (AID 165);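 also: 0% = growth equal to vehicle treated cultures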; conditions: S. cerevisiae cln2 rad14 strain, active compounds read high
Method in brief: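 Yeast strain cln2 rad14, bearing defects in cell cycle control and DNA repair, serves as the test system; values reflect growth inhibition compared with vehicle.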

[9] = NCI Yeast Anticancer Drug Screen. Data for the bub3 strain (AID 167); conditions: S. cerevisiae bub3 mutant strain, active compounds read high
Method in brief: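 Mutant yeast screening strain plus compound; vehicle-treated cultures serve as the 0% inhibition reference.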

[10] = NCI Yeast Anticancer Drug Screen. Data for the wt2 strain (AID 169); conditions: S. cerevisiae wt2 strain growth inhibition, active compounds read high
Method in brief: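 Treated yeast vs. vehicle-treated yeast: growth inhibition determined.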

[11] = NCI Yeast Anticancer Drug Screen. Data for the sgs1 strain (AID 173);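 also: 0% = growth of vehicle-only control cultures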; conditions: S. cerevisiae sgs1 mutant, active compounds read high
Method in brief: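 A genetically defined yeast mutant is incubated with the test compound, and its growth is compared to that of the same strain given vehicle.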

[12] = NCI Yeast Anticancer Drug Screen. Data for the mlh1 rad18 strain (AID 175); conditions: S. cerevisiae mlh1 rad18 strain growth inhibition, active compounds read high
Method in brief: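 Steps: expose repair-defective yeast to compound; measure growth; express inhibition against vehicle-treated controls.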

[13] = NCI Yeast Anticancer Drug Screen. Data for the rad18 strain (AID 177); conditions: S. cerevisiae rad18 mutant growth inhibition, active compounds read high
Method in brief: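 Measured value is growth inhibition of a yeast strain bearing a DNA repair alteration, referenced to vehicle-treated cells.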

[14] = at 5.0 µM (retest, dose inferred, filed as 0.5)
[15] = at 50.0 µM (retest, dose inferred, filed as 5.0)

Measured: growth inhibition

CC[C@@]1(OC(=O)CN(C)C)C(=O)OCc2c1cc1n(c2=O)Cc2cc3c(N)cccc3nc2-1
inactive: [1]; at 1.2 µM 53% | [2]; at 1.2 µM 7% | [2]; at 3.7 µM 22% | [2]; at 11.0 µM 55% | [3]; at 1.2 µM 68% | [3]; at 50.0 µM -17.9% | [4]; at 1.2 µM 0% | [4]; at 3.7 µM 8% | [4]; [14] 22% | [4]; at 11.0 µM 46% | [4]; [15] 22% | [4]; at 50.0 µM 58.4% | [5]; at 1.2 µM 2% | [5]; at 3.7 µM 0% | [5]; at 11.0 µM 4% | [5]; at 33.0 µM 19% | [5]; at 100.0 µM 51% | [6]; [14] 14% | [6]; [15] 14% | [6]; at 50.0 µM 6.05% | [7]; at 1.2 µM -8% | [7]; at 3.7 µM 1% | [7]; at 11.0 µM 8% | [7]; at 33.0 µM 43% | [8]; [14] 17% | [8]; [15] 17% | [8]; at 50.0 µM 31.1% | [9]; at 1.2 µM -14% | [9]; at 3.7 µM -20% | [9]; [14] 6% | [9]; at 11.0 µM -3% | [9]; at 33.0 µM 20% | [9]; [15] 6% | [9]; at 50.0 µM 0.7% | [9]; at 100.0 µM 59% | [10]; at 1.2 µM -2% | [10]; at 3.7 µM 1% | [10]; at 11.0 µM 3% | [10]; at 33.0 µM 13% | [10]; at 100.0 µM 32% | [11]; at 1.2 µM 0% | [11]; at 3.7 µM 4% | [11]; at 11.0 µM 17% | [11]; at 33.0 µM 40% | [11]; at 100.0 µM 64% | [12]; [14] 27% | [12]; [15] 27% | [13]; at 1.2 µM -18% | [13]; at 3.7 µM -5% | [13]; at 11.0 µM 5% | [13]; at 33.0 µM 19% | [13]; at 100.0 µM 51%
active: [1]; at 3.7 µM 75% | [1]; at 11.0 µM 88% | [1]; at 33.0 µM 93% | [1]; at 100.0 µM 95% | [2]; at 33.0 µM 77% | [2]; at 100.0 µM 87% | [3]; at 3.7 µM 82% | [3]; [14] 90% | [3]; at 11.0 µM 91% | [3]; at 33.0 µM 94% | [3]; [15] 90% | [3]; at 100.0 µM 95% | [4]; at 33.0 µM 88% | [4]; at 100.0 µM 96% | [7]; at 100.0 µM 80% | [12]; at 50.0 µM 73.5%
